{
  "source": "PubChem BioAssay (Tox21)",
  "note": "Inconclusive results are not listed. A number with no mark means an inactive call. Calls come from the whole dose curve; as a rule, active = well fitted activation curve with a large enough effect in the repeat runs; inconclusive = weak or mixed curves; inactive = no such curve, though single readings can be large or run the other way. % is set by controls: 0 for no effect and ±100 for the full control effect.",
  "data": [
    {"target": "Nuclear receptor subfamily 1 group I member 2 (Rattus norvegicus) (UniProt Q9R1A7)", "sequence (Q9R1A7 whole entry, looked up)": "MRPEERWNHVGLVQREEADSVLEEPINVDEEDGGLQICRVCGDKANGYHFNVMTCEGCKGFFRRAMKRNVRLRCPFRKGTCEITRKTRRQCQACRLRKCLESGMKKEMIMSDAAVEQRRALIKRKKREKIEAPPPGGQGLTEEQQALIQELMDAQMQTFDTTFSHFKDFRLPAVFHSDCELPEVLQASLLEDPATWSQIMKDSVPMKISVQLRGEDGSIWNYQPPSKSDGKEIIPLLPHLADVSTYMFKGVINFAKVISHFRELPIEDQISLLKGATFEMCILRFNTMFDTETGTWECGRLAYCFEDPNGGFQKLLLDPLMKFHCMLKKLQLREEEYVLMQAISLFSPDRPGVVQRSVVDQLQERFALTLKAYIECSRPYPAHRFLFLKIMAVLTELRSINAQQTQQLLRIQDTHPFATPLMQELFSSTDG", "experiment": "Rat pregnane X receptor (rPXR) activation by small molecules, qHTS assay (AID 1346983); note: nearly all actives have a fitted effect of over 20% in size", "conditions": "rPXR luciferase reporter cells, One-Glo luminescence, 24 h; stronger effect = higher value", "from_the_text": "National Center for Advancing Translational Sciences [NCATS] NIH Chemical Genomics Center [NCGC] U.S. Environmental Protection Agency [EPA] National Institutes of Environmental Health Sciences [NIEHS] National Toxicology Program [NTP] Assay overview: The Pregnane X receptor (PXR), a ligand activated nuclear receptor plays a critical role in the regulation of genes involved in drug metabolism and transporters. PXR binds xenobiotics and when compounds interact with PXR produces enhanced expression of CYP3A genes. In humans PXR activation and CYP3A4 induction can be problematic due to their interactions with co-medicated drugs and decrease their efficacy or increase their own metabolism. However, there are known species-specific differences with regard to PXR activation that should be taken into account when animal PXR data are extrapolated to humans. A cell based rat PXR (rPXR) assay (developed by Puracyp, Inc., CA) was used to assess the activation of rPXR.\nAssay Protocol Summary: rPXR cells were dispensed at 2,000 per well in 5uL of assay medium into white, solid-bottom 1536-well plates using a Multidrop Combi dispenser (Thermo Scientific). The assay plates were incubated at 37 C for 5hr before transferring 23 nL of test compounds dissolved in DMSO and positive control via Pintool station (Wako). The assay plates were incubated at 37 C for 24 hr. Then 5ul One-Glo assay reagent (Promega) was added to each plate by a Flying Reagent Dispenser (FRD, Aurora Discovery) and following 30 min incubation at room temperature, luciferase activity was quantified on a ViewLux plate reader (Perkin Elmer).", "units": {"max activation": "%"}, "values": [
      {"smiles": "C[N+](C)(C)CCOC(=O)C(O)(c1ccccc1)c1ccccc1", "max activation": -2.47},
      {"smiles": "CCOC(=O)NC(O)C(Cl)(Cl)Cl", "note": "(stereo not given)", "max activation": -1.22},
      {"smiles": "[Cl-].[Cl-].[Hg+2]", "max activation": -4.43},
      {"smiles": "COc1ccccc1N1CCNCC1", "max activation": -3.01},
      {"smiles": "FC(F)OC(F)(F)C(F)Cl", "note": "(stereo not given)", "max activation": -2.15},
      {"smiles": "NP(N)(=O)NC(=O)c1ccc(F)cc1", "max activation": 0.566},
      {"smiles": "O=[N+]([O-])O[C@H]1CO[C@H]2[C@@H]1OC[C@H]2O[N+](=O)[O-]", "max activation": -0.141},
      {"smiles": "C[CH2][Hg][S]c1ccccc1C(=O)O", "max activation": -14.1},
      {"smiles": "NCCc1cc(O)c(O)cc1O", "max activation": -4.9},
      {"smiles": "CCC1(CC)C(=O)NC(=O)NC1=O", "max activation": 0.212},
      {"smiles": "COC1CC(=C(c2cccs2)c2cccs2)C[N+](C)(C)C1", "note": "(stereo not given)", "max activation": -1.69},
      {"smiles": "C#C[C@]1(O)CC[C@H]2[C@@H]3CCC4=CC(=O)CCC4=C3C=C[C@@]21CC", "max activation": -15.2},
      {"smiles": "CCCC[N+]1(C)[C@@H]2CC(OC(=O)[C@H](CO)c3ccccc3)C[C@H]1[C@@H]1O[C@@H]12", "note": "(stereo not given in full)", "max activation": -0.805},
      {"smiles": "C[N+]1(CCC(C(N)=O)(c2ccccc2)c2ccccc2)CCCCC1", "max activation": -4.99},
      {"smiles": "CC[N+]1(C)CCCC(OC(=O)C(O)(c2ccccc2)c2ccccc2)C1", "note": "(stereo not given)", "max activation": 2.38},
      {"smiles": "CCN(C(C)=O)c1cccc(-c2ccnc3c(C#N)cnn23)c1", "max activation": -2.18},
      {"smiles": "C[C@H](N)[C@H](O)c1ccc(O)c(O)c1", "max activation": -1.11},
      {"smiles": "CCCC1CCCCN1", "note": "(stereo not given)", "max activation": -2.95},
      {"smiles": "CC(C)CCON=O", "max activation": -3.41},
      {"smiles": "CC[N+]1(CCOC(=O)C(O)(c2ccccc2)c2ccccc2)CCCCC1", "max activation": 0.456},
      {"smiles": "CC(C)(C)NCC(O)c1cc(Cl)c(N)c(C(F)(F)F)c1", "note": "(stereo not given)", "max activation": 8.47},
      {"smiles": "CN[C@@H](C)[C@H](O)c1ccccc1", "max activation": -0.788},
      {"smiles": "O=C(N/N=C/c1ccc([N+](=O)[O-])o1)c1cc([N+](=O)[O-])cc([N+](=O)[O-])c1O", "max activation": 3.24},
      {"smiles": "COc1ccc(C(=O)c2c(C)n(CCN3CCOCC3)c3ccccc23)cc1", "max activation": 9.34},
      {"smiles": "CCOC(=O)c1cncn1C(C)c1ccccc1", "note": "(stereo not given)", "max activation": 0.791},
      {"smiles": "c1ccc2sc(SNC3CCCCC3)nc2c1", "max activation": 11.8},
      {"smiles": "c1ccc2c(c1)sc1ccccc12", "max activation": -3.19},
      {"smiles": "CC(C)(C)NCC(O)c1ccccc1Cl", "note": "(stereo not given)", "max activation": -2.03},
      {"smiles": "CCCCCCCCCCCC[N+](C)(C)CCOc1ccccc1", "max activation": -6.32},
      {"smiles": "O=C1CC[C@@]2(O)[C@H]3Cc4ccc(O)c5c4[C@@]2(CCN3CC2CC2)[C@H]1O5", "max activation": -2.95},
      {"smiles": "CCCCCl", "max activation": -0.159},
      {"smiles": "C=CCN1C[C@H](C)N([C@H](c2ccc(C(=O)N(CC)CC)cc2)c2cccc(OC)c2)C[C@H]1C", "max activation": 5.88},
      {"smiles": "CN1C[C@H](C(=O)N[C@]2(C)O[C@@]3(O)[C@@H]4CCCN4C(=O)[C@H](Cc4ccccc4)N3C2=O)C=C2c3cccc4[nH]cc(c34)C[C@H]21", "max activation": -2.24},
      {"smiles": "CN1C(=O)CN=C(c2ccccc2)c2cc([N+](=O)[O-])ccc21", "max activation": 8.45},
      {"smiles": "O=CC=O", "max activation": -4.84}
    ]}
  ]
}
